Assay results reported in PubChem BioAssay (Tox21).
Several values for one entry are separate records, joined by “and”; a condition that tells them apart may be missing. Equal entries are not always repeated. Inconclusive results are not listed. Entries that show only a call come without a potency. Some structures have more than one record in an assay (separate samples or runs), and their calls can disagree. Activity calls are given as the source filed them. Calls come from the whole dose curve; as a rule, active = well fitted inhibition curve with a large enough effect in the repeat runs; inconclusive = weak or mixed curves; inactive = no such curve, though single readings can be large or run the other way.

Each molecule was assayed against Cytochrome P450 2C9 (Homo sapiens) (UniProt P11712) (assay: Cytochrome P450 Family 2 Subfamily C Member 9 (CYP2C9) small molecule antagonists: luciferase reporter qHTS assay (AID 1671198; note: nearly all actives have a fitted effect of over 50% in size)). Details: P450-Glo CYP2C9 enzyme assay, luciferin luminescence; series mostly up to 115 µM; activity change, negative = inhibition: at the top concentration.
Source text: U.S. Tox21 Program National Center for Advancing Translational Sciences [NCATS] U.S. Environmental Protection Agency [EPA] National Institutes of Environmental Health Sciences [NIEHS] National Toxicology Program [NTP] U.S. Food and Drug Administration [FDA] Tox21 Assay Overview: Cytochrome P450 (CYP) enzymes are membrane-bound hemeproteins that play a key role in metabolism of drugs and xenobiotics. Evaluation of the effect of chemicals on CYP isozymes is useful to minimize the adverse drug reactions and toxicities in drug development process. Tox21 chemicals were tested for their effect on CYP enzyme activities by using P450-Glo (TM) screening systems (Promega Corporation, Madison, WI). These systems provide a luminescent method containing proluciferin substrates and are converted to luciferin products by CYP isozymes. The luciferin products formed are detected with a luciferin detection reagent, and the amount of light produced is proportional to CYP activity. P450-Glo (TM) CYP2C9 screening system (Catalog. No. V9790) was used to detect the compounds that interfere in CYP2C9 activity.
Tox21 Assay Protocol Summary: Two ul of enzyme-substrate mix was dispensed into medium binding white/solid 1536-well plates (Greiner Bio-One North America Inc., Monroe, NC) using a BioRaptr Flying Reagent Dispenser (FRD, Beckman Coulter, Brea, CA). […] The assay plates were incubated at room temperature for 10 min. Then 2 ul of NADPH regeneration solution was added to each well of the assay plates using an FRD and incubated at 37C for 1 h. The reaction was stopped by adding 4 ul of detection reagent using an FRD and after 20 min incubation at room temperature the luminescence signal was measured using a ViewLux plate reader (Perkin Elmer, Shelton, CT). Data were expressed as relative luminescence units.
Potency is the fitted concentration of half-maximal effect.

Cytochrome P450 2C9 (Homo sapiens), sequence (P11712 whole entry, looked up): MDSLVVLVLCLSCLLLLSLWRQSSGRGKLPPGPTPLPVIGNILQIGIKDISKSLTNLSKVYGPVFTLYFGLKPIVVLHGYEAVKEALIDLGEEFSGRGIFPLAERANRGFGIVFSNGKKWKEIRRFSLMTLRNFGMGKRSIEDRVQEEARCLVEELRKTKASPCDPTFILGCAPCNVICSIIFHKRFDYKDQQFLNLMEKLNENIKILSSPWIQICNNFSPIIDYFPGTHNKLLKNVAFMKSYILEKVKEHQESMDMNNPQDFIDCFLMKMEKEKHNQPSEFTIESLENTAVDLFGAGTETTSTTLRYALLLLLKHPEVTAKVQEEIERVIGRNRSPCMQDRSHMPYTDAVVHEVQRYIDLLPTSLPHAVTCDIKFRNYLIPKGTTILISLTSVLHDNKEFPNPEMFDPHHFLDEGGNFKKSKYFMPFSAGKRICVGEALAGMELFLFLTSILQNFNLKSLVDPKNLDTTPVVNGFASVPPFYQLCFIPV

SMILES | activity change, negative = inhibition | Potency
CCCCCCCCCCCC(=O)N(C)CC(=O)O | -4.94% [at 10.5 µM] (inactive) | 38.7 µM (active)
CCCCCNCCCCC | -12.8% (inactive) | 
CCCCCCCC(=O)O | -7.16% (inactive) | 
CC1(C)[C@@H](O[C@H]2O[C@H](C(=O)O)[C@@H](O)[C@H](O)[C@H]2O[C@@H]2O[C@H](C(=O)O)[C@@H](O)[C@H](O)[C@H]2O)CC[C@]2(C)[C@H]3C(=O)C=C4[C@@H]5C[C@@](C)(C(=O)O)CC[C@]5(C)CC[C@@]4(C)[C@]3(C)CC[C@@H]12 |  | inactive
Brc1ccc(Oc2ccc(Br)cc2)cc1 |  | 35.6 µM (active)
Cc1ccc(C(C)C)cc1 |  | inactive
OB(O)O | -19.4% (inactive) | 
CCCOCC(C)O (stereo not given) |  | inactive
COc1cc(NC(=O)CC(C)=O)c(OC)cc1Cl |  | 40.1 µM (active) and 39.9 µM (active)
CN=C(NC#N)NCCSCc1nc[nH]c1C |  | 19.8 µM (active) and 15.5 µM (active)
OC[C@H]1O[C@@H](Oc2ccc(O)cc2)[C@H](O)[C@@H](O)[C@@H]1O |  | inactive
CN1CCCC1=O |  | inactive
COc1c(Cl)ccc(Cl)c1C(=O)O |  | 39.9 µM (active)
CC/C=C(\C(=O)N[C@@H]1C(=O)N2C(C(=O)OCOC(=O)C(C)(C)C)=C(COC(N)=O)CS[C@H]12)c1csc(N)n1 |  | 12.3 µM (active) and 7.76 µM (active)
CC(C)c1ccc(C(C)C)cc1 | -16.3% (inactive) | 
NC(=O)NC(N)=O |  | inactive
N#CCC(=O)O |  | inactive
Cc1ccncc1 |  | inactive
CCOC(=O)CC(=O)OCC |  | inactive
OCC(O)CS (stereo not given) |  | inactive

SMILES | activity change, negative = inhibition | Potency
O=C1C(N(CO)C(=O)NCO)N(CO)C(=O)N1CO (stereo not given) |  | inactive
CC(C)(CO)CO |  | inactive
CCc1cccc(CC)c1N |  | 71 µM (active)
CC(C)(C)NC[C@H](O)COc1nsnc1N1CCOCC1 |  | inactive
CS(=O)(=O)c1ccc(Cl)cc1 |  | inactive
CCCCCC(C)=O |  | inactive
CC1(C)C(=O)N(Cl)C(=O)N1Cl | -20.5% (inactive) | 
CC(=O)c1nccs1 |  | 32.8 µM (active) and inactive
O=[N+]([O-])c1cc(C(F)(F)F)ccc1Cl |  | inactive
C=CC(=O)NCOCCCC | -22.5% (inactive) | 
CC(=O)CC(=O)N(C)C |  | inactive
CC(C)=CCC/C(C)=C/C=O |  | inactive and 79.6 µM (active)
Cc1cc(C)cc(O)c1 |  | inactive
CC(=O)Nc1ccc(CC(=O)O)cc1 |  | inactive
CCc1cccc(O)c1 |  | inactive
c1cnc2c(c1)ccc1cccnc12 |  | 8.94 µM (active)
CCCCCCC(=O)O | -2.4% (inactive) | 
CCCOC(=O)NCCCN(C)C |  | 63.3 µM (active) and inactive
CCCN(CCC)C(=O)SCC | -1.7% (inactive) | 
